From PubChem BioAssay
For some assays here: Measured potencies and affinities stand elsewhere. Activity calls are given as the source filed them.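 Rule for the calls, unless noted: active = primary screen inhibitor hit that blocks the TRPC4 channel at some tested dose, yielding a dose curve; inactive = the rest.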

Tests used:
[1] = tested on: TRPC4 beta (transient receptor potential cation channel C4), mouse; experiment: TRPC4 cation channel opening, retest – cell-based, Fluo4 calcium, HEK293 TRPC4beta/mu-opioid, duplicates, 10 µM, confirmation (AID 2426;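 active = fluorescence ratio normalized to control raised more than 50% in primary screen plus both repeat runs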); details: Fluo4 calcium fluorescence, at 10 µM; stronger effect = higher value
[2] = tested on: transient receptor potential cation channel C4 beta (TRPC4), mouse; experiment: TRPC4 cation channel opening, second retest – cell-based, second round, Fluo4, HEK293 TRPC4beta/mu-opioid, 1 µM, confirmation (AID 2461;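 active = primary screen active and over 50% activation in each of two duplicate runs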); details: Fluo4 calcium fluorescence, at 1 µM; stronger effect = higher value
[3] = tested on: TRPC4 (transient receptor potential cation channel C4 beta), mouse; experiment: potentiation of DAMGO EC20 TRPC4 response – cell-based, second round, Fluo-4, HEK293 TRPC4beta/mu-opioid, 1 µM, confirmation (AID 2554;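 active = primary screen hit whose fluorescence ratio, in both repeats, exceeds the weak agonist control mean by 3 SD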); details: DAMGO EC20, Fluo-4 calcium flux, at 1 µM; stronger effect = higher value
[4] = tested on: TRPC4 beta (transient receptor potential cation channel C4), mouse; experiment: potentiation of DAMGO EC20 TRPC4 response – cell-based, Fluo-4, HEK293 TRPC4beta/mu-opioid, confirmation (AID 2555;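 active = primary screen hit whose calcium fluorescence ratio, in both repeats, exceeds the weak agonist control mean by 3 SD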); details: DAMGO EC20, Fluo-4 calcium flux, at 10 µM; stronger effect = higher value
[5] = target: Short transient receptor potential channel 4 (Mus musculus) (UniProt Q9QUQ5); experiment: blockers of DAMGO-evoked TRPC4 calcium flux – cell-based, Fluo4, HEK293 TRPC4beta/mu-opioid, confirmation (AID 2636;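 active = calcium signal cut by more than 3 SD below the full-agonist control yet still positive, in both repeats and the earlier primary screen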); details: at 10 µM; stronger effect = higher value
Short transient receptor potential channel 4 (Mus musculus), sequence (Q9QUQ5 whole entry, looked up): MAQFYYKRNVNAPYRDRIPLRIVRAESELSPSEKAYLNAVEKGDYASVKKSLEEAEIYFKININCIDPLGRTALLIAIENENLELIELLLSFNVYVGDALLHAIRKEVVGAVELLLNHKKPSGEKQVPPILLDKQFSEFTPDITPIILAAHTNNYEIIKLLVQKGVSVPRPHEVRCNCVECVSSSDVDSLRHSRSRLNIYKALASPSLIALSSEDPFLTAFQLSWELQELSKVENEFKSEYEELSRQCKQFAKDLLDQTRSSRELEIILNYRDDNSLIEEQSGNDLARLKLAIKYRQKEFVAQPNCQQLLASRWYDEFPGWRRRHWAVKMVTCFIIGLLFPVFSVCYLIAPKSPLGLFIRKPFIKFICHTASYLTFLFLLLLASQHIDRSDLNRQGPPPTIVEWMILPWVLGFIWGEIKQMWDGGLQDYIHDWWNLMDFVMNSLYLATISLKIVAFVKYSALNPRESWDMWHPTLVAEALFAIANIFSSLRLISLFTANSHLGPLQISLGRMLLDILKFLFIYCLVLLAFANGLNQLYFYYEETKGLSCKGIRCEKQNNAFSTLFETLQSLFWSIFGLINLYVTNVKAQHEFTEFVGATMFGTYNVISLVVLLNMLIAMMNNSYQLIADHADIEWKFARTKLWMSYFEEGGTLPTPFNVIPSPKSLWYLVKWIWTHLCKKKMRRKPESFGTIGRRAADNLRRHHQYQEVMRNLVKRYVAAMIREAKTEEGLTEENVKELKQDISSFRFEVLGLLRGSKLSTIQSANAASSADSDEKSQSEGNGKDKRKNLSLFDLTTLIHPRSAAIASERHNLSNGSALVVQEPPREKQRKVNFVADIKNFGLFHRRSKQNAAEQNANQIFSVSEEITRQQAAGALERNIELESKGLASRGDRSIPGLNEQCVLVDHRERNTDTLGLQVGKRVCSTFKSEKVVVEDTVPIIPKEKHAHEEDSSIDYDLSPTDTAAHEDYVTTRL

[6] = target: Short transient receptor potential channel 4 (Mus musculus) (UniProt Q9QUQ5); experiment: blockers of DAMGO-evoked TRPC4 calcium flux – cell-based, second round, Fluo4, HEK293 TRPC4beta/mu-opioid, 1 µM, confirmation (AID 2637;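 active = calcium signal ratio cut to more than 3 SD under the fully stimulated control mean yet still positive, in both repeats and the primary screen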); details: at 1 µM; stronger effect = higher value
[7] = target: Short transient receptor potential channel 4 (Mus musculus) (UniProt Q9QUQ5); experiment: calcium entry via TRPC4 opening agents – cell-based, HEK293 TRPC4/mu-opioid, Fluo-4 calcium, dose response (AID 434937;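 active = primary screen activator hit with a dose response curve and TRPC4 channel activation at any tested dose; inactive = no activation, no dose response, or not a primary hit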)
[8] = target: Short transient receptor potential channel 4 (Mus musculus) (UniProt Q9QUQ5); experiment: potentiation of DAMGO-evoked TRPC4 calcium signal – cell-based, HEK293 TRPC4/mu-opioid, Fluo-4 calcium, EC20 DAMGO, dose response (AID 434941;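 active = earlier screen potentiator hit that boosts the TRPC4 ion channel at some dose, with a dose response; inactive = no potentiation, no dose response, or not a prior hit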;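 note: calcium entry triggered by an EC20 dose of DAMGO at the co-expressed mu-opioid receptor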)
[9] = target: Short transient receptor potential channel 4 (Mus musculus) (UniProt Q9QUQ5); experiment: block of DAMGO-driven TRPC4 calcium entry – cell-based, HEK293 TRPC4/mu-opioid, Fluo-4 calcium, dose response (AID 434942)
[10] = target: Short transient receptor potential channel 6 (Mus musculus) (UniProt Q61143); experiment: TRPC6 blockade by TRPC4 inhibitor hits – cell-based, HEK293, membrane potential dye, duplicate, selectivity assay for TRPC4 inhibitor project, confirmation (AID 434948;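 active = active in primary screen and both duplicates, each dropping signal beyond three positive-control SD with fluorescence still positive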); details: HEK293 TRPC6, membrane potential dye fluorescence, at 10 µM, stimulated with maximal-effect acetylcholine; stronger effect = higher value
Short transient receptor potential channel 6 (Mus musculus), sequence (Q61143 whole entry, looked up): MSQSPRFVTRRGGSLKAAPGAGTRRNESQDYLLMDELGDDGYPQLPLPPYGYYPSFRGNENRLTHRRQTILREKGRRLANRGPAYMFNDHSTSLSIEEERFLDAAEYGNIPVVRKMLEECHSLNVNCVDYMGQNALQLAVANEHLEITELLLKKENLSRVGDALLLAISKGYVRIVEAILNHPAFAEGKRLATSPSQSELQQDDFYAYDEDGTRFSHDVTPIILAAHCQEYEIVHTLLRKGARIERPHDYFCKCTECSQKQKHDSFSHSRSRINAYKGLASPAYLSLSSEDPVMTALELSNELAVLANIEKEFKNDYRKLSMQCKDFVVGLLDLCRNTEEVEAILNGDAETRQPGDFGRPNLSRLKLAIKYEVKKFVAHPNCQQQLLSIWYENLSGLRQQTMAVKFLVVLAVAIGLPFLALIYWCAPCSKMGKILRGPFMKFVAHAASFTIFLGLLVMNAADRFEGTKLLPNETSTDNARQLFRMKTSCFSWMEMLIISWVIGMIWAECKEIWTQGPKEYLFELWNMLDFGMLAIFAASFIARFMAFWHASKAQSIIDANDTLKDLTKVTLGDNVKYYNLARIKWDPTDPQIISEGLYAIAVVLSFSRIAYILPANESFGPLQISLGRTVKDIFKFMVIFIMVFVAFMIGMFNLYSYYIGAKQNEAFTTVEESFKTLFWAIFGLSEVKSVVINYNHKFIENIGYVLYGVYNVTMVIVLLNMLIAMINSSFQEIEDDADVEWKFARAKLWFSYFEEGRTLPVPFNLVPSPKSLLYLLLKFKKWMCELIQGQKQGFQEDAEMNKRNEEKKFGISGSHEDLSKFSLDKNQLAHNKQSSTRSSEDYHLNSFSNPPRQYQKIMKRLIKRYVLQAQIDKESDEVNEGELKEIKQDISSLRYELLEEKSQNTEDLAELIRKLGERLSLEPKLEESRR

[11] = target: Short transient receptor potential channel 6 (Mus musculus) (UniProt Q61143); experiment: TRPC6 opening by TRPC4 activator hits – cell-based, HEK293, membrane potential dye, duplicate, selectivity assay for TRPC4 activator project, confirmation (AID 434950;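 active = membrane potential signal rise above negative control mean plus 3 SD in both duplicates, also active in the earlier TRPC4 screen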); details: HEK293 TRPC6, membrane potential fluorescence, at 10 µM; activation: stronger effect = higher value; outcome: activation
[12] = target: Short transient receptor potential channel 6 (Mus musculus) (UniProt Q61143); experiment: positive modulators of mouse TRPC6 channel – HEK293 cells, membrane potential dye, duplicate, selectivity assay for TRPC4 potentiator project, confirmation (AID 434952;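 active = compound raising the membrane signal above positive-control mean plus 3 SD in both repeats, and a primary screen hit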); details: HEK293 TRPC6, membrane potential dye fluorescence, at 10 µM, maximal acetylcholine added after compound; stronger effect = higher value
[13] = target: Short transient receptor potential channel 4 (Mus musculus) (UniProt Q9QUQ5); experiment: calcium flux activators in TRPC4/5HT1a cells, counter-screen for TRPC4 activator project, cell-based, second counter screen, HEK293 TRPC4/5HT1a, Fluo-4 (AID 434977;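 active = calcium signal rise above buffer-control mean plus 5 SD in both duplicates, and also a hit in the primary screen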); details: Fluo-4 calcium flux, at 10 µM; stronger effect = higher value
[14] = serotonin-gated TRPC4 signal block – cell-based, second counter screen, HEK293 TRPC4/5HT1a, Fluo-4, counter-screen for TRPC4 inhibitor project, confirmation (AID 434978;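 active = primary screen active whose calcium signal fell more than 3 SD beyond the full-serotonin control mean in both duplicate plates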;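 note: serotonin given first at submaximal then at maximal dose after compound preincubation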); details: Fluo-4 calcium flux, at 10 µM, serotonin added to trigger calcium flux; stronger effect = higher value
[15] = tested on: TRPC4 (mouse), co-expressed with 5HT1a in HEK293; experiment: enhancement of serotonin-evoked TRPC4 response – cell-based, second counter screen, HEK293 TRPC4/5HT1a, Fluo-4, counter-screen for TRPC4 potentiator project, confirmation (AID 434979;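 active = signal rise over 3 SD above mean of control wells given weak agonist, in both repeats and first screen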); details: Fluo-4 calcium flux, at 10 µM, serotonin added at its EC20 dose; stronger effect = higher value
[16] = nonspecific calcium rise without TRPC4 – cell-based, HEK293 mu-opioid receptor line, counter-screen for TRPC4 activator project, confirmation (AID 449723;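 active = hit in primary screen, with calcium signal over 5 SD above buffer well mean in both duplicates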;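 note: counter screen cells carry the mu-opioid receptor alone and lack TRPC4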); details: HEK293 mu-opioid cells, Fluo-4 calcium fluorescence, at 10 µM; stronger effect = higher value
[17] = nonspecific potentiation of DAMGO calcium response – cell-based, HEK293 mu-opioid receptor line, counter-screen for TRPC4 allosteric potentiator project, confirmation (AID 449724;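 active = calcium signal rise more than 3 SD above the low-dose agonist control mean, in both duplicate plates and the primary screen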); details: HEK293 mu-opioid receptor cells, Fluo-4 calcium flux, at 10 µM, compound added before EC20 DAMGO stimulus; stronger effect = higher value

Row | SMILES | outcome [1] | outcome [2] | outcome [3] | outcome [4] | outcome [5] | outcome [6] | outcome [7] | outcome [8] | outcome [9] | outcome [10] | outcome [11] | outcome [12] | outcome [13] | outcome [14] | outcome [15] | outcome [16] | outcome [17] | potentiation [4] | potentiation [15] | potentiation [3]
1 | COc1ccccc1NC(=O)CSc1n[nH]c(-c2ccccn2)n1 | inactive | inactive | inactive | inactive | inactive | inactive | inactive | inactive | inactive | inactive | inactive | inactive | inactive | inactive | inactive | inactive | inactive |  |  | 
2 | CSCC[C@H](NC(=O)N1CCn2c1nc1ccccc12)C(=O)NCc1ccc(C)cc1 | inactive | inactive | inactive |  | inactive | inactive | inactive | inactive | inactive | inactive | inactive | inactive | inactive | inactive |  | inactive | inactive | 30% (active) | 6.18% (active) | 
3 | CCOC(=O)c1c(C(F)(F)C(F)(F)C(F)(F)C(F)(F)F)n[nH]c1C | inactive | inactive | inactive | inactive | inactive | inactive | inactive | inactive | inactive | inactive | inactive | inactive | inactive | inactive | inactive | inactive | inactive |  |  | 
4 | COc1ccc(-n2ncc3c(N4CCc5ccccc54)ncnc32)cc1 | inactive | inactive | inactive | inactive | inactive | inactive | inactive | inactive | inactive | inactive | inactive | inactive | inactive | inactive | inactive | inactive | inactive |  |  | 
5 | COC(=O)CC(NC(=S)NC(=O)c1ccccc1)c1ccc(Br)cc1 (configuration not stated) | inactive | inactive | inactive |  | inactive | inactive | inactive | inactive | inactive | inactive | inactive | inactive | inactive | inactive |  | inactive | inactive | 35% (active) | 12.5% (active) | 
6 | Cc1cc2cc(CN(Cc3cccs3)C(=S)NCc3ccco3)c(=O)[nH]c2cc1C | inactive | inactive | inactive | inactive | inactive | inactive | inactive | inactive | inactive | inactive | inactive | inactive | inactive | inactive | inactive | inactive | inactive |  |  | 
7 | O=C(Nc1ccc(Cl)c(Cl)c1)N(CCCN1CCOCC1)Cc1cccs1 | inactive | inactive | inactive | inactive | inactive | inactive | inactive | inactive | inactive | inactive | inactive | inactive | inactive | inactive | inactive | inactive | inactive |  |  | 
8 | CC1(C(=O)OCc2cc(=O)n3cc(Br)ccc3n2)CC1(Cl)Cl (configuration not stated) | inactive | inactive |  |  | inactive | inactive | inactive | inactive | inactive | inactive | inactive | inactive | inactive | inactive |  | inactive | inactive | 84% (active) | 56.2% (active) | 15% (active)
9 | NS(=O)(=O)c1ccc(NN=C2CCN(Cc3ccccc3)CC2)c([N+](=O)[O-])c1 | inactive | inactive | inactive | inactive | inactive | inactive | inactive | inactive | inactive | inactive | inactive | inactive | inactive | inactive |  | inactive | inactive |  | 16.3% (active) | 
10 | CCOC(=O)C1(CC2CC2)CCN(Cc2cn[nH]c2-c2cccc(F)c2)CC1 | inactive | inactive | inactive | inactive | inactive | inactive | inactive | inactive | inactive | inactive | inactive | inactive | inactive | inactive | inactive | inactive | inactive |  |  | 
11 | O=c1c2ccccc2nc(COc2ccccc2)n1/N=C/c1cc([N+](=O)[O-])ccc1O | inactive | inactive |  |  | inactive | inactive | inactive | inactive | inactive | inactive | inactive | inactive | inactive | inactive |  | inactive | inactive | 23% (active) | 10.5% (active) | 11% (active)
12 | C/C(CC(=O)NCc1ccc(Cl)cc1)=N\NC(=O)COc1ccc(C)cc1Br | inactive | inactive | inactive | inactive | inactive | inactive | inactive | inactive | inactive | inactive | inactive | inactive | inactive | inactive | inactive | inactive | inactive |  |  | 
13 | Cc1ccccc1-c1n[nH]c(=S)n1Cc1ccccc1 | inactive | inactive | inactive | inactive | inactive | inactive | inactive | inactive | inactive | inactive | inactive | inactive | inactive | inactive | inactive | inactive | inactive |  |  | 
14 | CC(=O)Nc1nc2ccc(S(=O)(=O)N3CCCCC3)cc2s1 | inactive | inactive | inactive | inactive | inactive | inactive | inactive | inactive | inactive | inactive | inactive | inactive | inactive | inactive | inactive | inactive | inactive |  |  | 
15 | Cc1ccc(CNC(=O)CCC2CCCN(Cc3cc4ccccc4o3)C2)o1 (configuration not stated) | inactive | inactive | inactive | inactive | inactive | inactive | inactive | inactive | inactive | inactive | inactive | inactive | inactive | inactive | inactive | inactive | inactive |  |  | 
16 | Cc1ccc(S(=O)(=O)NC(C(=O)Oc2cc3oc(=O)cc(C)c3cc2Cl)C(C)C)cc1 (configuration not stated) | inactive | inactive | inactive | inactive | inactive | inactive | inactive | inactive | inactive | inactive | inactive | inactive | inactive | inactive | inactive | inactive | inactive |  |  | 
